According to PubChem BioAssay:
Unmarked numbers belong to inactive results. For some assays here: Entries with a potency or affinity are not part of this list. The source made the active and inactive calls. Unless noted, no rule for the calls is given here.

How the values were obtained:
[1] = antimalarial activity against Dd2 strain (AID 2302;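 active = growth inhibition above 50% at the single 2 µM test dose, taken to imply half-maximal potency below 2 µM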;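 also: 0% = DMSO untreated growth and 100% = chloroquine plus artemisinin killed control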); settings: P. falciparum Dd2 in RBCs, LDH growth readout, 72 h; at 2 µM; hits give high values
[2] = human hepatoma cell viability loss – ATP luminescence, cytotoxicity control for P. falciparum antimalarial project, primary screen (AID 2303;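 active = inhibition above 50%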;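 also: 0% = DMSO wells and 100% = digitonin-killed cells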); settings: HepG2 viability, 24-48 h, at 10 µM, hits give high values
[3] = molecular target: L-lactate dehydrogenase (Plasmodium falciparum (isolate CDC / Honduras)) (UniProt Q27743); assay: PfLDH activity inhibition – cell lysate, 3D7 strain, counter-screen for P. falciparum growth inhibition project (AID 2304);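 also: 0% = vehicle and 100% = reference inhibitor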; settings: P. falciparum 3D7 crude extract, LDH APAD/NBT absorbance; at 2 µM; hits give high values
Sequence of L-lactate dehydrogenase (Plasmodium falciparum (isolate CDC / Honduras)) (Q27743 whole entry, looked up): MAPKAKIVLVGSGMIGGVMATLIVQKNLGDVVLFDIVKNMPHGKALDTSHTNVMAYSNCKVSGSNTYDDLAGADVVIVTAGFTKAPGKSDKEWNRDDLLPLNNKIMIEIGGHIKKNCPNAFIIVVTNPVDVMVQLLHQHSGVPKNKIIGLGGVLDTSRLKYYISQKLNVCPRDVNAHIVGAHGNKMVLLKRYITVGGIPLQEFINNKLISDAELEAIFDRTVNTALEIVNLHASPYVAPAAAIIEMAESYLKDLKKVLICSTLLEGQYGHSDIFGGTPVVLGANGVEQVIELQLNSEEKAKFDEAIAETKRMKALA

[4] = inhibition of 3D7 malaria parasite growth – strain 3D7 (AID 2306);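 also: 0% = DMSO wells and 100% = chloroquine plus artemisinin control wells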; settings: P. falciparum 3D7 erythrocytic growth, LDH absorbance, 72 h; at 2 µM; hits give high values
[5] = molecular target: Calcium-dependent protein kinase 1 (Plasmodium falciparum (isolate 3D7)) (UniProt P62344); assay: PfCDPK1 kinase inhibitors, biochemical, TCAMS library (AID 1159585; cut-off not given, nearly all actives have IC50 up to about 0.98 µM;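 also: inhibitors leave more ATP so luminescence rises with inhibition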); settings: recombinant PfCDPK1, Kinase-Glo ATP depletion luminescence
Sequence of Calcium-dependent protein kinase 1 (Plasmodium falciparum (isolate 3D7)) (P62344 whole entry, looked up): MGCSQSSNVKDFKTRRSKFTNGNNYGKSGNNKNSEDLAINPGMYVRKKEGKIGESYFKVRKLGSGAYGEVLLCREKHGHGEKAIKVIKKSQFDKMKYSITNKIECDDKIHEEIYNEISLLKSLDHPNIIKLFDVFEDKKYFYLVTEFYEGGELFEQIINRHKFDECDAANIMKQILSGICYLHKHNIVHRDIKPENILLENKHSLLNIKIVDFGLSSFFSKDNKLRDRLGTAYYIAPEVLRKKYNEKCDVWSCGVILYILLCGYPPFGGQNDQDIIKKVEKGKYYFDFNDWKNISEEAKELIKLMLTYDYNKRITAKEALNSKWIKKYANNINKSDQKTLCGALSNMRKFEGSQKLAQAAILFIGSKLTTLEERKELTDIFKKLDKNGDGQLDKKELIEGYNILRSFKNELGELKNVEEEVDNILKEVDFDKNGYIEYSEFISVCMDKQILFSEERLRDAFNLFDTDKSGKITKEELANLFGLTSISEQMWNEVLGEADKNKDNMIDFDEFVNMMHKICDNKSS

[6] = molecular target: Plasmodium falciparum protein kinase 6 (PK6, PF3D7_1337100) (UniProt Q8IDW1); assay: PfPK6 kinase inhibitors, biochemical, TCAMS library (AID 1159586); settings: recombinant PfPK6, Kinase-Glo ATP depletion luminescence
Sequence of Plasmodium falciparum protein kinase 6 (PK6, PF3D7_1337100) (Q8IDW1 1-305): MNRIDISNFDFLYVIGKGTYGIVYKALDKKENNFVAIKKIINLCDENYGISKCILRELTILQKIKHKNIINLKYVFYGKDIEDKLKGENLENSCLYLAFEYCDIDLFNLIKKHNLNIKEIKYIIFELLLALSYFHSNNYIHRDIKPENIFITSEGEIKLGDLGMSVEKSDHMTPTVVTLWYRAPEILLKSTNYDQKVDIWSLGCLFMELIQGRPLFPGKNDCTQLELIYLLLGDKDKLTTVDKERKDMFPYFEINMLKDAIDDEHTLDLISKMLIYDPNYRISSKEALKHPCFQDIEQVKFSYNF

[7] = molecular target: Protein kinase 7 (PK7), Plasmodium falciparum 3D7 (PF3D7_0213400) (UniProt Q7YTF7); assay: inhibition of Plasmodium PK7 catalytic activity – biochemical, TCAMS antimalarial set, Kinase-Glo luminescence (AID 1159587); settings: recombinant PfPK7, Kinase-Glo ATP depletion luminescence
Sequence of Protein kinase 7 (PK7), Plasmodium falciparum 3D7 (PF3D7_0213400) (Q7YTF7 1-343): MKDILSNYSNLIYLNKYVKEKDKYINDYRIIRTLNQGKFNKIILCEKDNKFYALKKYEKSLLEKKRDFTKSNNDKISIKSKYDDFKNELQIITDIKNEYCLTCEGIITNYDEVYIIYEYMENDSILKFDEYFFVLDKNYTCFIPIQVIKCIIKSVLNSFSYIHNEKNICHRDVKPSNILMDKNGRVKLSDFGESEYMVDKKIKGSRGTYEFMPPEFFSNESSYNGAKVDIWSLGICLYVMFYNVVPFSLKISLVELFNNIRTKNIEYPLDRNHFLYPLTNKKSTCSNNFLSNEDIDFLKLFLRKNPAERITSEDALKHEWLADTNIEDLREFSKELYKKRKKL

[8] = molecular target: Calcium-dependent protein kinase 4 (Plasmodium falciparum (isolate 3D7)) (UniProt Q8IBS5); assay: PfCDPK4 kinase inhibitors, biochemical, TCAMS library (AID 1159588; cut-off not given, nearly all actives have IC50 up to about 0.91 µM); settings: recombinant PfCDPK4, Kinase-Glo ATP depletion luminescence
Sequence of Calcium-dependent protein kinase 4 (Plasmodium falciparum (isolate 3D7)) (Q8IBS5 whole entry, looked up): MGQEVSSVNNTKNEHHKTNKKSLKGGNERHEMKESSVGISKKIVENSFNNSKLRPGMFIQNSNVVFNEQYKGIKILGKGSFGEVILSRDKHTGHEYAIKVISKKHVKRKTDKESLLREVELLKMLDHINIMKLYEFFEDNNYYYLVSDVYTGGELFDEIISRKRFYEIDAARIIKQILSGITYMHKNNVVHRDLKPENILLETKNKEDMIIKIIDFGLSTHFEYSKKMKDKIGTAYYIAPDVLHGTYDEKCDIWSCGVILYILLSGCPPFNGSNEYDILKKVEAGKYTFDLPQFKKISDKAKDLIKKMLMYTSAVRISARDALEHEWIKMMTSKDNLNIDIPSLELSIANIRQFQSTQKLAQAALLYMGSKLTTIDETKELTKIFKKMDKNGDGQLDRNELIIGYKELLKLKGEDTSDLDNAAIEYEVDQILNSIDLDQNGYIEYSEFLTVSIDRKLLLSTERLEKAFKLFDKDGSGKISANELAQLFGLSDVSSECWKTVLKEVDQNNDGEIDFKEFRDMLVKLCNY

Structure (SMILES) | growth inhibition [1] | inhibition [2] | inhibition [3] [%] | growth inhibition [4] | outcome [5] | outcome [6] | outcome [7] | outcome [8]
CC(C)(C)C(=O)Nc1c(-c2cc(=O)oc3cc4c(cc23)CCC4)oc2ccccc12 | 100% (active) | -5% | 3 | 101% (active) | inactive | inactive | inactive | inactive
CCCc1cccc(C)c1OCCCON1C(N)=NC(N)=NC1(C)C | 96% (active) | 57% (active) | -2 | 95% (active) | inactive | inactive | inactive | inactive
O=S1N=C(NCCCN(Cc2cccs2)c2ccccn2)C(NCc2ccccc2)=N1 (stereo not given) | 25% | 10% | 0 | 92% (active) | inactive | inactive | inactive | inactive
CCN(C)CCCn1c(N(C)C)nc2cc(-n3cnc4cc(-c5ccc(Cl)cc5)sc4c3=O)ccc21 | 12% | 83% (active) | 5 | 80% (active) | inactive | inactive | inactive | inactive
CCc1ccc(CN2CCC(CNC(=O)c3cc(-c4ccccc4Cl)cs3)C2)cc1 (stereo not given) | 0% | 14% | -2 | 98% (active) | inactive | inactive | inactive | inactive
O=C(Nc1cccc(CN2CCCN(Cc3ccccc3)CC2)c1)c1ccc(Cl)c(Cl)c1 | 16% | 23% | -6 | 95% (active) | inactive | inactive | inactive | inactive
CC(C)COc1ccc(C(O)C(CN2CCCCC2)c2ccccc2)cc1 (stereo not given) | 89% (active) | 11% | -11 | 93% (active) | inactive | inactive | inactive | inactive
O[C@@H](c1cccc2ccccc12)[C@@H]1CN(CCc2ccccc2)CC[C@@]1(O)c1ccccc1 | 101% (active) | -2% | -2 | 99% (active) | inactive | inactive | inactive | inactive
O=C(/C=C/c1ccc(Cl)c(Cl)c1)NC1CCC(CN2CCC(c3cc4ccccc4[nH]3)CC2)CC1 (stereo not given) | -7% | 19% | 1 | 96% (active) | inactive | inactive | inactive | inactive
O=C(Nc1cccc(CN2CCN(C(=O)c3cccc(F)c3)CC2)c1)c1cccs1 | 95% (active) | 17% | 1 | 95% (active) | inactive | inactive | inactive | inactive
Cc1cc(C(=O)CSc2nc3ccccc3n2-c2ccccc2)c(C)n1C1CCS(=O)(=O)C1 (stereo not given) | -3% | -18% | 0 | 92% (active) | inactive | inactive | inactive | inactive
NC(=O)C1CCN(Cc2ccc(-c3ccc(-c4nc5ccc(C(F)(F)F)cc5[nH]4)cc3)cc2)CC1 | 90% (active) | 25% | -1 | 100% (active) | inactive | inactive | inactive | inactive
COc1ccc2nccc(N(C)CC3(O)CCC(NCc4cc5c(cn4)OCCO5)CC3)c2n1 (stereo not given) | 14% | 1% | -2 | 99% (active) | inactive | inactive | inactive | inactive
OCC1CCN(Cc2ccc(-c3cccc(-c4nc5ccccc5[nH]4)c3)cc2)CC1 | 6% | 21% | -1 | 101% (active) | inactive | inactive | inactive | inactive
Cc1cccc2[nH]c(-c3cccc(-c4ccc(C(=O)NCc5ccccc5S(C)(=O)=O)cc4)c3)nc12 | 27% | 17% | 1 | 100% (active) | inactive | inactive | inactive | inactive
Cc1ccc(Cc2c(C)nc3nc(N)nc(N)c3c2C)cc1 | 1% | 60% (active) | 5 | 93% (active) | inactive | inactive | inactive | inactive
COc1cc2nc(Cl)nc(Nc3ccncc3)c2cc1OC | 33% | 11% | -2 | 86% (active) | inactive | inactive | inactive | inactive
Cc1cc(N)nc2ccc(-c3cccc(CN)c3)cc12 | 59% (active) | 2% | -8 | 101% (active) | inactive | inactive | inactive | inactive
O=C(O)C[C@H](NC(=O)[C@@H]1CCCN1C(=O)c1cccc(-c2ccc(Cl)c(Cl)c2)c1)C(=O)O | 0% | -1% | 0 | 84% (active) | inactive | inactive | inactive | inactive
COc1c(C)[nH]c(C)c(-c2ccc(Oc3cccc(C(F)(F)F)c3)cc2)c1=O | 96% (active) | 40% | 3 | 98% (active) | inactive | inactive | inactive | inactive

Structure (SMILES) | growth inhibition [1] | inhibition [2] | inhibition [3] [%] | growth inhibition [4] | outcome [5] | outcome [6] | outcome [7] | outcome [8]
CCOC(=O)NOC(C(=O)O)c1ccccc1 (stereo not given) | 17% | 4% | -1 | 99% (active) | inactive | inactive | inactive | inactive
CC(C)COc1ccc(Cl)cc1Cc1nc(-c2nc3ccc(CN4CCCC4)cc3[nH]2)co1 | 66% (active) | 50% (active) | -1 | 101% (active) | inactive | inactive | inactive | inactive
COc1ccccc1-n1c(SCC(=O)Nc2ccccc2F)nc2cccnc21 | 88% (active) | -21% | 0 | 96% (active) | inactive | inactive | inactive | inactive
CC(C)N1CCC(Oc2ccc(CN3CCN(C(c4ccccc4)c4ccc(Cl)cc4)CC3)cc2)CC1 (stereo not given) | 46% | 44% | 4 | 97% (active) | inactive | inactive | inactive | inactive
Cc1cc(SC(C)(C)C)cc2c(Cl)c(C(N)=O)cnc12 | 98% (active) | 83% (active) | 0 | 98% (active) | inactive | inactive | inactive | inactive
COc1cc(Cc2cnc(N)nc2N)cc(OCCCCC2SC(=O)NC2=O)c1OC (stereo not given) | 0% | -9% | 7 | 94% (active) | inactive | inactive | inactive | inactive
CN(C(=O)c1snnc1-c1ccccc1)C1CCN(CCCCCNC(=O)/C=C/c2ccc(Cl)c(Cl)c2)CC1 | 58% (active) | 44% | 4 | 96% (active) | inactive | inactive | inactive | inactive
CC(=O)N(C)C1CCN(Cc2ccc(-c3ccc(-c4nc5ccc(F)cc5[nH]4)s3)cc2)C1 (stereo not given) | 22% | 46% | 1 | 98% (active) | inactive | inactive | inactive | inactive
COc1cc(C(=O)Nc2cccc(-c3cn4cccc(C)c4n3)c2)cc(OC)c1OC | 77% (active) | -3% | -1 | 99% (active) | inactive | inactive | inactive | inactive
c1ccc(Oc2ccc(Nc3ccnc4cc(-c5csc(CNCCN6CCOCC6)n5)ccc34)cc2)cc1 | 99% (active) | -1% | 0 | 101% (active) | inactive | inactive | inactive | inactive
COCC(C)n1c(SCC(=O)Nc2cc(C(F)(F)F)ccc2Cl)nc2ccccc2c1=O (stereo not given) | 96% (active) | 3% | 6 | 97% (active) | inactive | inactive | inactive | inactive
O=C(N[C@H]1CCN(Cc2ccc(OC3CCN(Cc4ccccc4)CC3)c(Br)c2)C1)c1ccc(Cl)c(Cl)c1 | 30% | 55% (active) | -1 | 100% (active) | inactive | inactive | inactive | inactive
Cc1cc(C(=O)CN2C(=O)NC(C)(c3ccc4ccccc4c3)C2=O)c(C)n1Cc1ccco1 (stereo not given) | 71% (active) | 12% | 1 | 97% (active) | inactive | inactive | inactive | inactive
CN(C)C(=O)c1cc(CNCc2ccccc2)ccc1-c1cccc(CNCc2ccc(-c3ccccc3)cc2)c1 | 12% | 27% | -3 | 90% (active) | inactive | inactive | inactive | inactive
O=C(Nc1ccc(-c2cccc(-c3nc4ccc(C(F)(F)F)cc4[nH]3)c2)cc1)c1csnn1 | 25% | 42% | -2 | 98% (active) | inactive | inactive | inactive | inactive
Cc1cc(C)cc(OCC(O)CN(CCN2CCOCC2)C(=O)Nc2ccc(Br)cc2)c1 (stereo not given) | 19% | 7% | 0 | 85% (active) | inactive | inactive | inactive | inactive
CN1CCN(C(C(=O)NCc2cc(Cl)cc(Cl)c2)c2ccc(Nc3cccc(C(F)(F)F)c3)cc2)CC1 (stereo not given) | 98% (active) | 49% | 5 | 85% (active) | inactive | inactive | inactive | inactive
O=C(C=Cc1ccccc1)Nc1ccc(C#CC=Cc2ccc(NC(=O)C=Cc3ccccc3)cc2)cc1 | 3% | 26% | 1 | 100% (active) | inactive | inactive | inactive | inactive
Fc1ccc2nc(-c3cccc(-c4cccc(CNCCN5CCNCC5)c4)c3)[nH]c2c1 | 4% | 18% | -9 | 94% (active) | inactive | inactive | inactive | inactive
CCOc1ccc(C(=O)Nc2cc(Br)c3c(c2)CNCC3)cc1Br | 21% | 18% | 0 | 96% (active) | inactive | inactive | inactive | inactive
